# Reference: publication PMC4336329 (PLoS ONE, 2015)
# Hit rate of the full screen: of about 310,000 compounds, about 14,000 (4.5%) showed an effect of 50% or more. Effects have a minus sign here. Only a selection was taken, and strong results are over-represented in it overall.
# Target: human ether-à-go-go-related gene (hERG) potassium channel (human, UniProt Q12809)
# Assay: primary screen, population patch clamp on CHO cells stably expressing hERG; higher = less effect of the substance
# 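Note: peak tail current of the secondary pulse compared with the same well before compound.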
# human ether-à-go-go-related gene (hERG) potassium channel, sequence (Q12809 whole entry, looked up): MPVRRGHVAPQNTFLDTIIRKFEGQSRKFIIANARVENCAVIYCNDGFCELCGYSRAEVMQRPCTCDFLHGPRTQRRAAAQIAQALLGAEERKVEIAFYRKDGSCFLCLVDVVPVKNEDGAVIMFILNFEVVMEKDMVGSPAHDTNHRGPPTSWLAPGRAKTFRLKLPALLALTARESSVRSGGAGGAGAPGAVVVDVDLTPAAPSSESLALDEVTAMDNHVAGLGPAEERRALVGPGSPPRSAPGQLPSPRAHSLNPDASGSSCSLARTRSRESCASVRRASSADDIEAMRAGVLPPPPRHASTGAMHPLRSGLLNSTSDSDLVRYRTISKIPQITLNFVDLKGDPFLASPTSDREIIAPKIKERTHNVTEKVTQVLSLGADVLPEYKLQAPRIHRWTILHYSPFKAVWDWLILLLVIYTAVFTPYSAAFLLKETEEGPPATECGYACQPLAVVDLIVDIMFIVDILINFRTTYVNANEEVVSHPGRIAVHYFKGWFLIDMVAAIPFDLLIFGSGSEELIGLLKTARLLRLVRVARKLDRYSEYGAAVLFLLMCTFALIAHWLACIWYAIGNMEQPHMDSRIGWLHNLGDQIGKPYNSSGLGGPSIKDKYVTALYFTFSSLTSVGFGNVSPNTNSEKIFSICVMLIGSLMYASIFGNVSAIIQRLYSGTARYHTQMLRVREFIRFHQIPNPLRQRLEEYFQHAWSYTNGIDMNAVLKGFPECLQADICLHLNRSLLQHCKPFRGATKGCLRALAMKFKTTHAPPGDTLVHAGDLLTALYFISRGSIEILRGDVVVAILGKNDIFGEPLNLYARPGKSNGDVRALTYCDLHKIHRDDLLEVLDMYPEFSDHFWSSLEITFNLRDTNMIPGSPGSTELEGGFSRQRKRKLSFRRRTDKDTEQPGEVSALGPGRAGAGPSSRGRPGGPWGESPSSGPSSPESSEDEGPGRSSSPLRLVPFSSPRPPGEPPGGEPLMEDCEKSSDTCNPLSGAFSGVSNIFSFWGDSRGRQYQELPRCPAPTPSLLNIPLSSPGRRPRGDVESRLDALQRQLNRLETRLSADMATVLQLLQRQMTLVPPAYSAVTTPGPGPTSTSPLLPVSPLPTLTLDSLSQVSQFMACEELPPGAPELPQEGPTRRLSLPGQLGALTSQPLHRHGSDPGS
row,SMILES,"hERG current change (%, negative = inhibition) at 10uM [%]"
1,CCOC(=O)N(Cc1ccccc1)Cc1ccc(C(=O)N[C@@H](Cc2ccccc2)C(=O)O)cc1,13.8
2,COc1cc(NC(=S)NC(=O)c2ccccc2C)ccc1NC(=O)c1cccs1,-1.24
3,COc1ccc(C2N=C(Nc3ccc(C)cc3)Nc3nc(C)cc(=O)n32)cc1 (centres unmarked),1.81
4,Cc1c(C(=O)N2CCCCC2)nn(-c2ccc(Cl)cc2)c(=O)c1C#N,-17.5
5,CCOc1cc(S(=O)(=O)NCC2OCCc3ccccc32)c(OCC)cc1-n1cnnn1 (centres unmarked),-21.5
6,O=C(O)/C=C\C(=O)N1CCc2ccccc21,27.9
7,COC(=O)c1ccc(NC(=O)C[n+]2ccccc2)cc1.[Cl-],11.9
8,COc1cccc(OCC(=O)N2CCN(C)CC2)c1,-10.1
9,N#Cc1c(Nc2cccc(F)c2)sc2c(O)cc(=O)[nH]c12,27.3
10,COc1ccc(-c2csc(NC(=O)c3ccc(C(C)(C)C)cc3)c2C(=O)O)cc1,24.9
11,Cc1cccc(Cn2c(=O)c3c(nc4n3CCCN4Cc3ccccc3)n(C)c2=O)c1,-38.8
12,COc1ccc([C@H]2CC(=O)C=C(/C=C/c3ccc(Cl)cc3)C2)cc1,12.8
13,COc1ccc2c(c1)CC/C(=C\c1ccc(C)o1)C2=O,8.29
14,CN(C(=O)c1ccco1)c1nc(-c2ccc(Cl)cc2)cs1,8.09
15,CCOC(=O)c1[nH]c(C)c(C(=O)OCCN2C(=O)c3ccccc3C2=O)c1C,-1.16
16,Cc1onc(C(=O)N2CCN(Cc3ccccc3)CC2)c1[N+](=O)[O-],-10.7
17,Cc1cc(CN2CCC(n3nccc3NC(=O)c3ccccc3C)CC2)n[nH]1,-38
18,Cc1onc(-c2ccccc2)c1C(=O)Nc1ccc(S(=O)(=O)N2CCOCC2)cc1,-29.6
19,CCOC(=O)CSC1=C(C#N)C(c2ccc(C)cc2)C(C(=O)OC)C(=O)N1 (centres unmarked),-4.56
20,CC(C)(C)c1cc(CN2CCCCC2)cc(C(C)(C)C)c1O,-50.7
21,Cc1ccc(S(=O)(=O)N2CCCCC2C(=O)O)cc1 (centres unmarked),6.47

row,SMILES,"hERG current change (%, negative = inhibition) at 10uM [%]"
1,Cc1ccc(CCNC(=O)CN2CCN(Cc3ccccc3F)C2=O)cc1,-8.3
2,Cc1cccc(C(=O)NCCCN(C)CCCNC(=O)c2cccc(C)c2)c1,-52.2
3,CCN(CC)S(=O)(=O)c1ccc(N2CCOCC2)c(NC(=O)c2cccc3ccccc23)c1,7.99
4,O=C(NCc1ccc(Cl)cc1)c1ccc(NC(=O)C2CCCO2)cc1 (centres unmarked),13.2
5,Cc1ccc(S(=O)(=O)N2CCN(C(=O)c3c(-c4ccccc4)noc3C)CC2)cc1,-4.97
6,CCc1ccc(-c2cc(C)no2)cc1S(=O)(=O)N1CCCN(Cc2ccc(F)cc2)C1,5.62
7,Cc1cc(C)cc(N(CCC(=O)Nc2nnc(C3CC3)s2)S(=O)(=O)c2ccc(Cl)cc2)c1,4.63
8,Cc1ccc(-n2ncc3c2CC(C)(C)CC3NC(=O)CCc2cccnc2)cc1 (centres unmarked),-63.9
9,O=C(NCc1cccc(Br)c1)c1cc(-c2ccccc2)nn1CC1CC(c2cccnc2)=NO1 (centres unmarked),-62.8
10,O=C(c1cccc(S(=O)(=O)N2CCCC2)c1)N(Cc1ccco1)C1CCS(=O)(=O)C1 (centres unmarked),-21.8
11,NC(=O)c1ccc(Oc2cccc3cccnc23)c([N+](=O)[O-])c1,-13.4
12,COc1ccc(CN2CCN(C3CCSCC3)CC2CCO)c(C)c1C (centres unmarked),-51.1
13,Cc1cccc(N2CC(O)(c3cccs3)[N+]3=C2CCCC3)c1C.[Br-] (centres unmarked),-43.5
14,Cc1[nH]n(-c2ccc([N+](=O)[O-])cc2)c(=O)c1C=NCCN1CCN(C(=O)c2cccc(F)c2)CC1,-73.4
15,O=C(C1=C[C@H](c2ccc(C(F)(F)F)cc2)C[C@H](OCc2ccc(CO)cc2)O1)N1CCN(Cc2ccccc2)CC1,-15.2
16,CCOc1cccc2sc(N3CCN(C(=O)c4ccc5ncsc5c4)CC3)nc12,2.18
17,Cc1oc2c(c(C)cc3oc(=O)c(CC(=O)NCCCN4CCCC4=O)c(C)c32)c1C,-0.519
18,Cc1c(-n2c(SCC(C)C)nc3ccccc3c2=O)c(=O)n(-c2ccccc2)n1C,0.437
19,O=C(O)C(Cc1c[nH]c2ccccc12)NS(=O)(=O)c1ccc(Br)cc1 (centres unmarked),8.36
20,N#CC1(NC(=O)CN2C(=O)c3ccc([N+](=O)[O-])cc3C2=O)CCCCC1,4.83
